Active and inactive are the calls of the source. How the source made its calls: active means hit-call score of the fitted dose curve at least 0.9, where 1 is the maximum; inactive means score below 0.9.

Chain of Signal transducer and activator of transcription 3 (Homo sapiens) (P40763 whole entry, looked up): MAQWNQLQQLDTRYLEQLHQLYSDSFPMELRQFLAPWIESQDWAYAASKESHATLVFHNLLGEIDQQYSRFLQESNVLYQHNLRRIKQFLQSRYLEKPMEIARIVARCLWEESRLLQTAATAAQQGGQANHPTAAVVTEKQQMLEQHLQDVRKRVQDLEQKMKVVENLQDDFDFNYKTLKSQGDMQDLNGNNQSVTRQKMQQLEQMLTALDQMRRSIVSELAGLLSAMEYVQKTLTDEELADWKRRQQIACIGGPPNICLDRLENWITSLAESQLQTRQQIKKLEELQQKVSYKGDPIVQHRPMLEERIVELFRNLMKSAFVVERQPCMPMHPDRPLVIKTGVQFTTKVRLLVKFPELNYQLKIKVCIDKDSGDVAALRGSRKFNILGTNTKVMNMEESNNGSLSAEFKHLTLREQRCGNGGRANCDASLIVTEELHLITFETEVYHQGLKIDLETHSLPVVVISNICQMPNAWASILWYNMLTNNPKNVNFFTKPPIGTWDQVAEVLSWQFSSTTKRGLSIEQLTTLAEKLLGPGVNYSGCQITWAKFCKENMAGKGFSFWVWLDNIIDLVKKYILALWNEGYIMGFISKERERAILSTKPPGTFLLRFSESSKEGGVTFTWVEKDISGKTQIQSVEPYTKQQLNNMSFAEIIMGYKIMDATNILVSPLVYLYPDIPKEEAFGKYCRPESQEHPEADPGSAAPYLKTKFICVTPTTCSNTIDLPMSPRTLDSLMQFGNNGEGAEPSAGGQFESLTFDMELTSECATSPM

Read-out in the first experiment: Signal transducer and activator of transcription 3 (Homo sapiens) (UniProt P40763)
Put plainly: LTEA_HepaRG_STAT3: Life Technologies and Expression Analysis (LTEA) Assay for Signal transducer and activator of transcription (STAT3) using HepaRG (AID 2283529). To be noted: mRNA level, 48 h; actives raise or lower the signal. The method, boiled down:
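HepaRG, 48 h exposure, 8-pt half-log series (top 100 uM), 0.5% DMSO vehicle, duplicates. Readout: STAT3 transcript by Fluidigm qRT-PCR, housekeeping-normalized; bidirectional fit vs DMSO baseline.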
Regarding `CCNc1nc(N)nc(Cl)n1`, the call was inactive.
Still for that read-out and setting: for `CCCN(CCC)C(=O)SCC` the value was “inactive”; for `CC1(C)C(C=C(Cl)Cl)C1C(=O)OCc1cccc(Oc2ccccc2)c1` (stereo not drawn), “inactive”; for `Cc1nn(C)c(Oc2ccccc2)c1C=NOCc1ccc(C(=O)OC(C)(C)C)cc1`, “inactive”.
As to `CCOC(=O)COc1cc(-n2ncc(C(F)(F)F)c(C)c2=O)c(F)cc1Cl`, the outcome was inactive.
In the case of `c1ccc(Nc2ccccc2)cc1`, the compound was classed as inactive.
As for `N#CSCSc1nc2ccccc2s1`, the outcome was inactive.
With `CCCCC(CC)CN1C(=O)C2C3C=CC(C3)C2C1=O` (stereo not drawn), the result was inactive.
Turning to `CC(=O)S[C@@H]1CC2=CC(=O)CC[C@]2(C)[C@H]2CC[C@@]3(C)[C@@H](CC[C@@]34CCC(=O)O4)[C@H]12`, the compound was called inactive.
For the compound `CCCCOC(=O)C(C)Oc1ccc(Oc2ccc(C(F)(F)F)cn2)cc1` (stereo not drawn), the compound was classed as inactive.
Turning to `CC(C)CCCCCCc1ccc(O)cc1`, the compound was classed as inactive.
Consider `CCCOC(=O)NCCCN(C)C`, for which the outcome was inactive.
Still for that read-out and setting: the value for `O=C(O)C1(C(=O)Nc2ccc(Cl)cc2Cl)CC1` was “inactive”; that for `CCOC(=O)NCCOc1ccc(Oc2ccccc2)cc1` was “inactive”.
Turning to `O=C(c1ccc(O)cc1O)c1ccc(O)cc1O`, the result was inactive.
`CCOC(=O)c1ccc(O)cc1`: the result was inactive.
The same measure, in the same setting: for `CN(C)C(=O)Nc1ccc(Cl)c(Cl)c1` the value was “inactive”; for `C#C[C@]1(O)CC[C@H]2[C@@H]3CCC4=CC(=O)CC[C@@H]4[C@H]3CC[C@@]21CC`, “inactive”; for `CC(C)(C)[C@@H](O)[C@@H](Cc1ccc(Cl)cc1)n1cncn1`, “inactive”.
On the same count and under the same terms, the value for `CSC(=O)c1cccc2nnsc12` was “inactive”; that for `CCC(C)OC(=O)N1CCCCC1CCO` (stereo not drawn) was “inactive”; that for `CCCCC(CC)COC(=O)c1ccccc1C(=O)O` (stereo not drawn) was “inactive”.
The same measure, in the same setting: for `C[C@]12C[C@H](O)[C@H]3[C@@H](CCC4=CC(=O)CC[C@@]43C)[C@@H]1CC[C@@H]2C(=O)CO` the value was “inactive”.
Regarding `OB(O)O`, the outcome was inactive.
As to `Oc1ccc(C(c2ccc(O)cc2)C(Cl)(Cl)Cl)cc1`, the AC50 (in general, the concentration at which the activity in the assay is half-maximal) was 76.8 µM (active).
On to `c1ccc2[nH]c(-c3cscn3)nc2c1`, for which the result was inactive.
For `COC(=O)c1ccccc1C(=O)O`, the compound was classed as inactive.

Read-out in another experiment: solute carrier (SLCO1B1), SLCO1B1 (gene 10599)
Put plainly: LTEA_HepaRG_SLCO1B1: Life Technologies and Expression Analysis (LTEA) Assay for solute carrier (SLCO1B1) using HepaRG (AID 2283530). To be noted: mRNA level, 48 h; actives raise or lower the signal. Summed up: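 Gain or loss of SLCO1B1 mRNA is fitted against the 0.5% DMSO vehicle in human HepaRG liver cells treated 48 h at up to 100 uM in half-log steps. Expression comes from qRT-PCR normalized to endogenous controls.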
Consider `CCNc1nc(N)nc(Cl)n1`, for which the compound was classed as inactive.
Regarding `CCCN(CCC)C(=O)SCC`, the call was inactive.
The same measure, in the same setting: the value for `CC1(C)C(C=C(Cl)Cl)C1C(=O)OCc1cccc(Oc2ccccc2)c1` (stereo not drawn) was “inactive”.
With `Cc1nn(C)c(Oc2ccccc2)c1C=NOCc1ccc(C(=O)OC(C)(C)C)cc1`, the AC50 was 23.2 µM (active).
Regarding `CCOC(=O)COc1cc(-n2ncc(C(F)(F)F)c(C)c2=O)c(F)cc1Cl`, the call was inactive.
In the case of `c1ccc(Nc2ccccc2)cc1`, the compound was called inactive.
`N#CSCSc1nc2ccccc2s1`: the AC50 is 95.8 µM (active).
With `CCCCC(CC)CN1C(=O)C2C3C=CC(C3)C2C1=O` (stereo not drawn), the call was inactive.
`CC(=O)S[C@@H]1CC2=CC(=O)CC[C@]2(C)[C@H]2CC[C@@]3(C)[C@@H](CC[C@@]34CCC(=O)O4)[C@H]12`: the AC50 was 50.4 µM (active).
As to `CCCCOC(=O)C(C)Oc1ccc(Oc2ccc(C(F)(F)F)cn2)cc1` (stereo not drawn), the compound was classed as inactive.
Consider `CC(C)CCCCCCc1ccc(O)cc1`, for which the compound was called inactive.
Still for that read-out and setting: for `CCCOC(=O)NCCCN(C)C` the value was “inactive”.
Consider `O=C(O)C1(C(=O)Nc2ccc(Cl)cc2Cl)CC1`, for which the half-maximal activity concentration (AC50) is 77.1 µM (active).
On the same count and under the same terms, the value for `CCOC(=O)NCCOc1ccc(Oc2ccccc2)cc1` was 93.4 µM (active).
Take `O=C(c1ccc(O)cc1O)c1ccc(O)cc1O`: the outcome was inactive.
Still for that read-out and setting: the value for `CCOC(=O)c1ccc(O)cc1` was “inactive”.
`CN(C)C(=O)Nc1ccc(Cl)c(Cl)c1`: the call was inactive.
On to `C#C[C@]1(O)CC[C@H]2[C@@H]3CCC4=CC(=O)CC[C@@H]4[C@H]3CC[C@@]21CC`, for which the concentration at half-maximal activity (AC50) was 0.0325 µM (active).
With `CSC(=O)c1cccc2nnsc12`, the call was inactive.
As to `CCC(C)OC(=O)N1CCCCC1CCO` (stereo not drawn), the compound was called inactive.
Take `CCCCC(CC)COC(=O)c1ccccc1C(=O)O` (stereo not drawn): the result was inactive.
Regarding `C[C@]12C[C@H](O)[C@H]3[C@@H](CCC4=CC(=O)CC[C@@]43C)[C@@H]1CC[C@@H]2C(=O)CO`, the AC50 is 50 µM (active).
`OB(O)O`: the compound was classed as inactive.
Take `Oc1ccc(C(c2ccc(O)cc2)C(Cl)(Cl)Cl)cc1`: the result was inactive.
Still for that read-out and setting: the value for `c1ccc2[nH]c(-c3cscn3)nc2c1` was “inactive”.
For the compound `COC(=O)c1ccccc1C(=O)O`, the compound was called inactive.

The values above are taken from PubChem BioAssay (EPA / NIEHS).
